# Pf growth 96h – Primary qHTS for delayed death inhibitors of the malarial parasite plastid, 96 hour incubation | P. falciparum luciferase reporter growth, 96 h | Potency, µM (titrated, usually from 28.7 µM), hits mostly inhibitors | hit rate 6.9% among 320,000
#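 Parasite growth measured via integrated firefly luciferase reporter in P. falciparum. Infected erythrocytes at 2% hematocrit, 0.05% parasitemia final were treated 96 hours at 37 C under 5% CO2, and luminescence was read.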
# SARS PLP yeast – qHTS of Yeast-based Assay for SARS-CoV PLP; S. cerevisiae expressing SARS-CoV PLpro, growth rescue; Potency, µM (series often up to 32.9 µM), most hits filed as activators; hit rate 0.19% among 330,000; calls by dose curve; also: nearly all actives have a fitted effect of over 55% in size
# Shiga toxin inh – A qHTS for Small Molecule Inhibitors of Shiga Toxin; Vero cells, Shiga toxin protein synthesis inhibition reporter; inhibition, % at 38.7 µM; hit rate 9.2% among 290,000; in the data active = inhibition mostly above about 28%, no sharp cut-off; inactive = mostly below about 43%
# AMA1 RON2 block – qHTS for Inhibitors of AMA1-RON; Towards Development of Antimalarial Drug Lead: Primary Screen; AlphaScreen AMA1-biotinylated RON2 peptide binding; Plasmodium falciparum AMA1 (3D7) - RON2 peptide interaction; hit rate 0.2% among 360,000; Potency, µM (titrated, usually from 58.2 µM), actives largely listed as inhibitors; also: nearly all actives have a fitted effect of over 45% in size
#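 AMA1 (3D7) with his tag at 25 nM final met compounds first, then biotinylated RON2 peptide at 25 nM; detection used donor plus acceptor beads, 10 µg/mL apiece, read by AlphaScreen after 30 min at room temperature.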
# Cycloheximide cs – Cycloheximide Counterscreen for Small Molecule Inhibitors of Shiga Toxin; cell reporter, cycloheximide protein synthesis inhibition counterscreen; max response, %; hit rate 12% among 300,000; in the data active = max response mostly above about 13%, no sharp cut-off; inactive = mostly below about 14%; also: read at 38.3 µM for the half of the compounds with a filed dose
# Pf growth 48h – Primary qHTS for delayed death inhibitors of the malarial parasite plastid, 48 hour incubation. P. falciparum luciferase growth in erythrocytes, 48 h. Potency, µM (doses to about 28.7 µM), usual class: inhibitors. hit rate 5.9% among 310,000. AID 504832, 2011
#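 Luciferase-expressing P. falciparum in infected erythrocytes (2% hematocrit, 0.1% parasitemia final) in RPMI 1640/0.5% Albumax were exposed to compound for 48 hours at 37 C, 5% CO2; growth read as luminescence.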
# A number is an active result; n = inactive; u = inconclusive; x = no result shown; ! = a repeat was not active. Only some compounds are listed: those with a hit (about 19% of all), similar ones and a draw of the others. Unless noted, calls follow the shape of the dose curve; as a rule, active = well fitted curve in the direction sought with a large enough effect; inconclusive = small, poorly fitted or top-dose-only effect, or another doubt; inactive = no such curve, though single readings can be large; an effect the other way counts as inactive or inconclusive.
SMILES,Pf growth 96h,SARS PLP yeast,Shiga toxin inh,AMA1 RON2 block,Cycloheximide cs,Pf growth 48h
CC(C)(C)n1ncc2c(=O)n(Cc3cccc(Cl)c3)cnc21,u,n,46,n,33,n
Cn1c(=O)[nH]c(=O)c2c1nc(N1CCCCCC1)n2CCCSc1nc2ccccc2o1,n,n,n,n,n,12µM
Cc1ccc(N2C(=O)C3CC(c4ccccc4)=C4C5C=CC(C6C(=O)N(c7ccc(C)cc7)C(=O)C56)C4C3C2=O)cc1 (centres undefined),u,n,n,n,n,13.1µM
CC(C)Oc1ccc(S(=O)(=O)N2CCOCC2)cc1NC(=O)C1CCC1,u,n,x,n,x,n
O=C(Cc1ccc(Cl)c(Cl)c1)N/N=C/c1cccnc1,n,n,n,n,n,n
CCN(CC)S(=O)(=O)c1ccc(Cl)c(NC(=O)COC(=O)c2ccc(O)cc2)c1,4.65µM,n,n,n,n,u
O=c1c2oc3nc4c(cc3c2ncn1CCCc1ccccc1)CCCC4,u,n,70.0,n,19.8,u
COc1ccccc1C(=O)Nc1ccc2c(c1)nc(CN1CCCCC1)n2C,n,n,n,n,n,u
CC(C)c1nc2cc(C(=O)N3CCNC(=O)C3c3cccc(F)c3)ccc2o1 (centres undefined),n,n,n,n,12,n
CCOC(=O)C1CSC(CC(=O)Nc2ccc(OC(F)(F)F)cc2)C(=O)N1 (centres undefined),u,n,n,n,n,n
CCCn1c(N)c(C(=O)COC(=O)CNC(=O)c2ccc(C)c(C)c2)c(=O)n(C)c1=O,n,n,x,n,x,n
Cc1ccc(Nc2nc(C3CC3)cs2)cc1,n,n,52,x,33,n
CC(C)N1C(=O)c2ccccc2C1C(=O)NCCc1ccccc1 (centres undefined),8.3µM,n,n,n,n,n
Cc1ccc(Nc2nc(-c3ccc(C)cc3)c(CC(=O)O)s2)cc1,n,n,n,n,14,n
CC1Cc2ccccc2N1C(=O)COC(=O)c1c2c(nc3ccccc13)CCCCC2 (centres undefined),13µM,n,n,n,14,u
CC(C)CN1CCC(=O)N(CCSc2ccc(Br)cc2)CC1,u,n,52.9!,n,n,n
CN(CC(=O)Nc1ccc(F)c(F)c1F)C(=O)C1CCCC1,u,n,x,n,x,n
CCN1CCN(Cc2c3ccccc3cc3ccccc23)CC1,n,n,x,n,n,u
CC(C)=C[C@H]1C[C@H](C)[C@H]2CC[C@H](C)c3c(O[C@@H]4OC[C@@H](O)[C@H](O)C4O)c(O)c(C)c1c32 (some centres undefined),x,n,x,n,x,x
N#C/C=C(/N)c1ccc(Br)cc1,10µM,n,n,n,n,13µM
O=[N+]([O-])c1ccccc1-c1ccc(C(=S)N2CCCCC2)o1,n,n,62.5,25.1µM,58.3,n
Cc1nn2c3c(cnc2c1-c1ccccc1)C(=O)CC(c1ccco1)C3 (centres undefined),x,n,n,n,n,1.5µM
CCOC(=O)C1(c2ccccc2)CCN(CCC(=O)Nc2ccc(OC)cc2)CC1,x,x,x,n,x,x
Cc1oc(-c2cc(F)ccc2F)nc1CN1CCN(c2cnccn2)CC1,u,n,n,n,n,13µM
Cc1ccc(-c2nc(-c3nccc4ccccc34)oc2-c2ccccc2)cc1,u,n,98,n,22,n
SMILES,Pf growth 96h,SARS PLP yeast,Shiga toxin inh,AMA1 RON2 block,Cycloheximide cs,Pf growth 48h
O=c1[nH]c(N2CCCCC2)nc2c1CCCC2,n,n,n,n,n,n
CCOc1ccc(/C=N/NC(=O)c2cc3c(OC)cc(OC)cc3[nH]2)cc1OC,0.93µM,n,n,n,n,1.7µM
CCN(c1ccccc1)c1ncnc2c1cnn2-c1ccccc1,n,n,65,n,26,x
CCN(CC)c1c(C)nc2ccc(C(=O)NCc3ccc4c(c3)OCO4)cn12,x,x,x,n,x,x
CCc1nc(SCc2cc(=O)[nH]c3ccccc23)c2c(C)c(C)sc2n1,x,x,x,n,x,x
C/C(=N\NC(=O)c1ccc(O)cc1)c1ccc2c(c1)Nc1ccccc1S2,u,n,n,n,n,u
O=C(OCC(O)CO)c1ccccc1Nc1ccnc2cc(Cl)ccc12 (centres undefined),u,n,x,n,x,8.3µM
COCC(C)NC(=O)c1cc2cccc([N+](=O)[O-])c2[nH]1 (centres undefined),u,n,n,n,n,5.22µM
Cn1cc(/C=N\NC(=O)c2cccs2)c2ccccc21,5.9µM,n,63,n,49,n
Cc1cccc(/N=C/c2nc(-c3ccccc3Br)oc2O)n1,u,n,n,n,21,u
COc1cc2cc3c(N)c(C(=O)Nc4sc(C)c(C)c4C#N)sc3nc2cc1OC,11.7µM,n,n,n,n,u
CN(C)c1nc(N)ncc1-c1ccc(Oc2ccccc2)cc1,u,n,n,n,n,u
C/C(=N\NC(=O)Cc1cccn1C)c1ccco1,n,n,n,n,n,n
Cc1nonc1NC(=O)CSc1nc2c(C)cccc2cc1C#N,10µM,n,68,n,41,u
Cc1ccc(OCC(=O)Nc2sc3c(c2C#N)CCC3)cc1C,u,n,n,n,n,n
Cc1cccc2c(N=O)c(O)n(CCc3ccccc3)c12,u,x,n,n,n,u
CC(=O)N1CCc2cc(S(=O)(=O)NCCC(=O)NC3CCCCCC3)ccc21,n,n,n,n,n,n
O=C(CCC1CCCN(C(=O)CCCc2ccccc2)C1)N1CCN(c2ccccn2)CC1 (centres undefined),u,n,n,n,22,u
COc1ccccc1NC(=O)Cn1cnc2c(oc3nc4c(cc32)CCCC4)c1=O,u,n,n,n,n,u
C=CCc1ccc(OCCOCCOc2ccccc2[N+](=O)[O-])c(OC)c1,n,n,n,n,n,u
C[C@H](CO)N1C[C@H](C)[C@H](CN(C)C(=O)Nc2cccc3ccccc23)OCc2cnnn2CCCC1=O,x,x,x,n,x,x
COc1ccc(C2Nc3ccccc3NC3=C2C(=O)CC(C)(C)C3)cc1O (centres undefined),n,n,70,n,24,u
COC(=O)[C@@]12C[C@@H](CC(=O)N3CCN(C(=O)c4ccco4)CC3)C(=O)N(CCc3ccc(OC)c(OC)c3)C1=CCC(C)(C)C2,x,x,x,n,x,x

# From PubChem
